Experimental data reported in PubChem BioAssay AID1159580 (chemical genetic matrix, 2015).
Among all 5,500 compounds or so, about 2,000 (36%) were called active. Not shown: some 18% with an inconclusive outcome. No stated cut-off is given here; in the data, active means normalized growth mostly below about 0.91 (no sharp cut-off); inconclusive means no clear call, values can overlap the other calls; inactive means mostly above about 0.92. The list shows a part of the results.

Assay: chemical genetic growth profiling, strain panel (AID 1159580);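 further: tested at 20 µM; growth read once vehicle control cultures reached saturation at 30 °C; 1 = growth at the plate median or of vehicle wells; lower values mean less growth of the strain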
Settings: growth OD

Measured: normalized growth

NCC(N)C(=O)c1ccccc1 (stereo not drawn)
inactive: S. cerevisiae deletion strains, locus YJR043C, strain POL32, active compounds read low 1.01 | S. cerevisiae deletion strains, locus YJR066W, strain TOR1, active compounds read low 0.969 | S. cerevisiae deletion strains, locus YKL009W, strain mrt4, active compounds read low 1.1 | S. cerevisiae deletion strains, locus YKL068W, active compounds read low 1.03 | S. cerevisiae deletion strains, locus YKL085W, strain MDH1 (second series), active compounds read low 1.02 | S. cerevisiae deletion strains, locus YKL085W, strain MDH1, active compounds read low 1.02 | S. cerevisiae deletion strains, locus YKL160W, strain elf1, active compounds read low 1.02 | S. cerevisiae deletion strains, locus YKL190W, strain CNB1, active compounds read low 1.01 | S. cerevisiae deletion strains, locus YKR001C, strain vps1, active compounds read low 0.979 | S. cerevisiae deletion strains, locus YKR026C, strain gcn3, active compounds read low 1.02 | S. cerevisiae deletion strains, locus YKR091W, strain srl3, active compounds read low 1.02 | S. cerevisiae deletion strains, locus YLL001W, strain dnm1, active compounds read low 1.02 | S. cerevisiae deletion strains, locus YLL026W, active compounds read low 1.03 | S. cerevisiae deletion strains, locus YLL041C, strain sdh2, active compounds read low 1.02 | S. cerevisiae deletion strains, locus YLR027C, strain aat2, active compounds read low 1.03 | S. cerevisiae deletion strains, locus YLR039C, strain RIC1, active compounds read low 1.04 | S. cerevisiae deletion strains, locus YLR058C, strain SHM2, active compounds read low 1.01 | S. cerevisiae deletion strains, locus YLR102C, strain apc9, active compounds read low 0.992 | S. cerevisiae deletion strains, locus YLR113W, strain HOG1, active compounds read low 0.949 | S. cerevisiae deletion strains, locus YLR221C, strain rsa3, active compounds read low 1.04 | S. cerevisiae deletion strains, locus YLR258W, strain gsy2, active compounds read low 1 | S. cerevisiae deletion strains, locus YLR262C, strain YPT6 (second series), active compounds read low 1.03 | S. cerevisiae deletion strains, locus YLR262C, strain YPT6, active compounds read low 1.06 | S. cerevisiae deletion strains, locus YLR268W, strain sec22, active compounds read low 0.991 | S. cerevisiae deletion strains, locus YLR320W, strain mms22, active compounds read low 1.04 | S. cerevisiae deletion strains, locus YLR330W, strain CHS5, active compounds read low 1.04 | S. cerevisiae deletion strains, locus YLR342W, strain FKS1 (second series), active compounds read low 0.985 | S. cerevisiae deletion strains, locus YLR342W, strain FKS1, active compounds read low 1.01 | S. cerevisiae deletion strains, locus YLR357W, strain rsc2, active compounds read low 1.03 | S. cerevisiae deletion strains, locus YLR370C, strain arc18, active compounds read low 1.05 | S. cerevisiae deletion strains, locus YLR371W, strain rom2, active compounds read low 1 | S. cerevisiae deletion strains, locus YLR384C, strain iki3, active compounds read low 1.03 | S. cerevisiae deletion strains, locus YLR418C, strain cdc73, active compounds read low 0.987 | S. cerevisiae deletion strains, locus YML016C, strain PPZ1, active compounds read low 1 | S. cerevisiae deletion strains, locus YML032C, strain rad52, active compounds read low 1.01 | S. cerevisiae deletion strains, locus YML120C, strain ndi1, active compounds read low 1 | S. cerevisiae deletion strains, locus YML124C, strain tub3, active compounds read low 1.01 | S. cerevisiae deletion strains, locus YMR058W, strain fet3, active compounds read low 1.05 | S. cerevisiae deletion strains, locus YMR078C, strain ctf18, active compounds read low 1.01 | S. cerevisiae deletion strains, locus YMR125W, strain sto1, active compounds read low 1.01 | S. cerevisiae deletion strains, locus YMR129W, active compounds read low 1.04 | S. cerevisiae deletion strains, locus YMR205C, strain PFK2, active compounds read low 1.06 | S. cerevisiae deletion strains, locus YMR223W, strain ubp8, active compounds read low 1.04 | S. cerevisiae deletion strains, locus YMR231W, strain pep5, active compounds read low 1.03 | S. cerevisiae deletion strains, locus YMR307W, strain GAS1, active compounds read low 0.964 | S. cerevisiae deletion strains, locus YNL067W, strain RPL9B, active compounds read low 1 | S. cerevisiae deletion strains, locus YNL071W, strain lat1, active compounds read low 1.02 | S. cerevisiae deletion strains, locus YNL153C, strain GIM3, active compounds read low 1.01 | S. cerevisiae deletion strains, locus YNL183C, strain NPR1, active compounds read low 0.901 | S. cerevisiae deletion strains, locus YNL209W, strain ssb2, active compounds read low 1.03 | S. cerevisiae deletion strains, locus YNL233W, strain BNI4, active compounds read low 1.02 | S. cerevisiae deletion strains, locus YNL248C, strain rpa49, active compounds read low 1.03 | S. cerevisiae deletion strains, locus YNL250W, strain rad50, active compounds read low 1.02 | S. cerevisiae deletion strains, locus YNL271C, strain bni1, active compounds read low 1.01 | S. cerevisiae deletion strains, locus YNL298W, strain CLA4, active compounds read low 1.01 | S. cerevisiae deletion strains, locus YNL307C, strain MCK1, active compounds read low 0.996 | S. cerevisiae deletion strains, locus YNL322C, strain KRE1 (second series), active compounds read low 1.01 | S. cerevisiae deletion strains, locus YNL322C, strain KRE1, active compounds read low 1.01 | S. cerevisiae deletion strains, locus YNR049C, strain mso1, active compounds read low 1.03 | S. cerevisiae deletion strains, locus YNR052C, strain pop2, active compounds read low 0.994 | S. cerevisiae deletion strains, locus YOL012C, strain htz1 1.74 | S. cerevisiae deletion strains, locus YOL147C, strain pex11, active compounds read low 0.993 | S. cerevisiae deletion strains, locus YOR001W, strain rrp6, active compounds read low 1.04 | S. cerevisiae deletion strains, locus YOR061W, strain CKA2, active compounds read low 1.01 | S. cerevisiae deletion strains, locus YOR069W, strain VPS5, active compounds read low 1.01 | S. cerevisiae deletion strains, locus YOR070C, strain gyp1, active compounds read low 1.04 | S. cerevisiae deletion strains, locus YOR080W, strain dia2, active compounds read low 1.05 | S. cerevisiae deletion strains, locus YOR083W, strain WHI5, active compounds read low 1.02 | S. cerevisiae deletion strains, locus YOR106W, strain vam3, active compounds read low 1.02 | S. cerevisiae deletion strains, locus YOR136W, strain idh2, active compounds read low 1.01 | S. cerevisiae deletion strains, locus YOR144C, strain elg1, active compounds read low 0.996 | S. cerevisiae deletion strains, locus YOR184W, strain ser1, active compounds read low 0.994 | S. cerevisiae deletion strains, locus YOR231W, strain MKK1, active compounds read low 0.962 | S. cerevisiae deletion strains, locus YOR265W, strain rbl2, active compounds read low 1.05 | S. cerevisiae deletion strains, locus YOR270C, strain vph1, active compounds read low 1.11 | S. cerevisiae deletion strains, locus YOR290C, strain snf2, active compounds read low 1 | S. cerevisiae deletion strains, locus YOR316C, strain cot1, active compounds read low 0.993 | S. cerevisiae deletion strains, locus YPL051W, strain arl3, active compounds read low 1.04 | S. cerevisiae deletion strains, locus YPL078C, strain atp4, active compounds read low 1.02 | S. cerevisiae deletion strains, locus YPL106C, strain sse1, active compounds read low 1.01 | S. cerevisiae deletion strains, locus YPL240C, strain hsp82, active compounds read low 1.02 | S. cerevisiae deletion strains, locus YPL256C, strain CLN2, active compounds read low 0.96 | S. cerevisiae deletion strains, locus YPR119W, strain clb2, active compounds read low 0.999 | S. cerevisiae deletion strains, locus YPR141C, strain kar3, active compounds read low 1.01 | S. cerevisiae deletion strains, locus YPR163C, strain tif3, active compounds read low 0.995 | S. cerevisiae deletion strains, locus YPR167C, strain met16, active compounds read low 1.01 | S. cerevisiae deletion strains, strain wtn01, active compounds read low 0.999 | S. cerevisiae strains, strain wild type, active compounds read low 1.02
